These results are taken from PubChem BioAssay.

Calls of active or inactive are those of the source.

Test [1] in a line: A549 cell viability effects, profiling panel, calcein-AM fluorescence, 48 h, basal (AID 1162). To be noted: higher = more signal.
Test [2] is described as follows: adipocyte viability effects, profiling panel, cell-based, 3T3-L1 adipocytes, calcein-AM fluorescence, 48 h, basal (AID 1163). To be noted: 3T3-L1 adipocytes viability, higher = more signal.
The nature of test [3]: HepG2 cell viability effects, profiling panel, calcein-AM fluorescence, 48 h, basal (AID 1164). To be noted: higher = more signal.
Test [4] in a line: MM1S cell viability effects, profiling panel, calcein-AM fluorescence, 48 h, basal (AID 1165).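 Further: viability of MM1S multiple myeloma cells under basal unstimulated conditions.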 The settings on record: higher = more signal.
Test [5] can be described thus: basal RPMI8226 viability, no added stimulus, profiling panel, cell-based, calcein-AM fluorescence, 48 h, PK04 Diversity Set (AID 1166).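 Further: cells grown under basal conditions without added stimulus.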 To be noted: RPMI8226 myeloma viability, higher = more signal.
Test [6] can be described thus: basal HepG2 mitochondrial membrane potential changes, profiling panel, cell-based, JC-1 fluorescence, 24 h, 100 nL compound (AID 1167). The settings on record: higher = more signal.
Test [7] is described as follows: basal 3T3-L1 adipocyte mitochondrial potential changes, profiling panel, cell-based, JC-1 fluorescence, 3T3-L1 adipocytes, 24 h, 100 nL compound (AID 1168). The settings on record: JC-1 mitochondrial fluorescence, higher = more signal, called active from +8 up or from −8 down.
Test [8] in a line: basal RPMI8226 mitochondrial membrane potential changes, profiling panel, cell-based, JC-1 fluorescence, 24 h, 100 nL compound (AID 1169). To be noted: RPMI8226 myeloma, JC-1 mitochondrial potential fluorescence, higher = more signal.
Test [9] can be described thus: basal MM1S mitochondrial membrane potential changes, profiling panel, cell-based, JC-1 fluorescence, 24 h, 100 nL compound (AID 1170). To be noted: higher = more signal.
Test [10] can be described thus: A549 lung cancer cell viability effects, profiling panel, resazurin fluorescence, 24 h, PK04 Diversity Set (AID 1171). To be noted: higher = more signal, called active from +8 up or from −8 down.
Further: test concentration not given here.

Turning to `O=C1C[C@@H](O)[C@@H](O)[C@@H]2[C@@H]3C(=O)N(C4CCCCC4)C(=O)[C@@H]3CC[C@@H]12`, the z-score in test [1] is 0.112; in [2] it was 0.0679; in [3], 0.236; in [4], -0.0357; in test [5], 0.313; in test [6], 0.0325. The z-score in [7] is -0.907 (inactive); in [8] it was 0.0121; in test [9] it was -0.377; in test [10], -0.732 (inactive).
As to `C[C@@H]1CC[C@H]2C(=O)OC(CN3C(=O)c4ccccc4C3=O)CN2[C@H]1c1ccc(Br)cc1` (stereo not given in full), the z-score is 0.0752 in [1]; -0.0986 in test [2]; 0.182 in test [3]; 0.49 in test [4]; 0.447 in test [5]; 0.239 in test [6]. The z-score in test [7] was -0.105 (inactive); in [8], -0.911; in test [9] it was 1.67; in test [10], 0.705 (inactive).
Take `CC(=O)OC[C@H]1O[C@H](CCON=C(C)CCN2CCCc3nc(C)c(C)cc32)C=C[C@@H]1OC(C)=O`: the z-score in [1] is 0.235; in test [2], -0.9; in [3], -0.667; in [4] it was -1.85; in [5], -1.27; in [6] it was -0.689. In addition, the z-score in [7] was -0.805 (inactive); in test [8], 1.03; in [9] it was -0.033; in test [10], -0.221 (inactive).
Regarding `CC(C)=NOC(C)CN1CCCc2nc(C)c(C)cc21` (stereo not given), the z-score was 0.755 in test [1]; -0.588 in test [2]; 0.272 in test [3]; -0.237 in [4]; 0.0977 in test [5]; 0.0197 in test [6]. Also, the z-score was -0.24 (inactive) in test [7], -0.416 in [8], 0.226 in test [9] and -0.373 (inactive) in [10].
In the case of `COC(=O)[C@H](C)NC(=O)CCC1CC(OC(=O)NCc2cccc3ccccc23)CC2(CCCC(COC(=O)NCc3cccc(C(F)(F)F)c3)O2)O1` (stereo not given in full), the z-score is 0.826 in [1]; -0.508 in [2]; -0.918 in [3]; -3.11 in test [4]; -0.0274 in [5]; -0.707 in test [6]. Besides, the z-score was 0.733 (inactive) in test [7], -0.742 in test [8], -0.905 in test [9] and -1.16 (inactive) in test [10].
`CC(C)=CCCC(C)=CCON=C1C[C@@H](O)[C@@H](O)[C@@H]2[C@@H]3C(=O)N([C@@H](C)c4ccccc4)C(=O)[C@@H]3CC[C@@H]12`: the z-score in test [1] is -0.412; in test [2] it was 0.934; in [3], -0.341; in test [4] it was 0.176; in test [5], -0.249; in [6], -0.781. In addition, the z-score in [7] was -0.598 (inactive); in test [8], 0.0813; in [9], 0.114; in test [10], -0.21 (inactive).
Take `CC(CCC(=O)OC[C@H]1O[C@H](C#Cc2ccccc2)C=C[C@@H]1Oc1ccc(C)cc1)=NOC(C)CN1CCCCc2nc(C)c(C)cc21` (stereo not given in full): the z-score in [1] was 0.393; in [2], -0.239; in [3], 0.0574; in [4], -2.15; in test [5] it was -1.73; in test [6], 1.34. Further, the z-score in test [7] was -2.02 (inactive); in test [8] it was -0.325; in [9], -0.737; in test [10], 0.599 (inactive).
As to `COc1ccc(COC(=O)NN=C2C[C@@H](O)[C@@H](O)[C@@H]3[C@@H]4C(=O)N([C@@H](C)c5ccccc5)C(=O)[C@@H]4CC[C@H]23)cc1`, the z-score in test [1] was -0.0502; in test [2], 0.155; in test [3], -0.791; in [4] it was 0.145; in test [5] it was -0.486; in test [6], -0.888. Moreover, the z-score in test [7] was -0.653 (inactive); in [8], -0.0767; in test [9], 0.493; in test [10] it was 0.541 (inactive).
As for `COc1ccc(COC(=O)NN=C2C[C@@H](O)[C@@H](O)[C@@H]3[C@@H]4C(=O)N(C[C@@H]5CCCO5)C(=O)[C@@H]4CC[C@@H]23)cc1`, the z-score is 0.795 in test [1]; -0.825 in test [2]; 0.245 in test [3]; -0.657 in [4]; 0.51 in test [5]; 0.567 in test [6]. For the same compound, the z-score in [7] was 0.658 (inactive); in [8], -0.252; in [9], -1.38; in test [10], -0.547 (inactive).
As for `CO[C@@H]1COC(=O)[C@H](CCSC)NC(=O)CC=C[C@@H](C)COC(=O)[C@@H]2CCCN2C(=O)CC=C[C@H]1C`, the z-score was -0.25 in test [1]; -0.094 in test [2]; 0.182 in test [3]; 0.105 in test [4]; 0.339 in test [5]; 0.754 in test [6]. Further, the z-score in test [7] was 0.579 (inactive); in [8] it was -0.79; in test [9], 0.326; in [10] it was 0.285 (inactive).
As for `CC(=O)OC[C@H]1O[C@@H](ON=C(C)C)[C@H](OC(C)=O)[C@@H](OC(C)=O)[C@@H]1OC(C)=O`, the z-score is -0.132 in test [1]; 0.0138 in test [2]; -0.179 in test [3]; -0.0646 in test [4]; -0.43 in [5]; -0.0132 in [6]. The z-score is -0.763 (inactive) in [7], 0.93 in test [8], 0.35 in test [9] and -0.0264 (inactive) in test [10].
On to `CCOC(=O)CCN1C(=O)[C@H]2[C@H]3[C@H](O)[C@H](O)CC(=NNC(=O)OCC)[C@H]3CC[C@H]2C1=O`, for which the z-score was -1.19 in test [1]; 0.895 in test [2]; -0.418 in [3]; -2.14 in test [4]; -3.78 in test [5]; -0.357 in [6]. Also, the z-score in [7] was -1.19 (inactive); in test [8], -0.541; in [9], 0.0724; in test [10], -0.698 (inactive).
With `CO[C@H]1COC(=O)[C@H](C)COC(=O)[C@@H](OCc2ccccc2)C=C[C@@H]1C`, the z-score in [1] was 0.644; in test [2] it was 0.0582; in test [3], 0.392; in test [4] it was 0.493; in test [5] it was -0.584; in test [6], 0.919. Further, the z-score was 0.308 (inactive) in [7], -0.177 in [8], 1.26 in [9] and -0.0266 (inactive) in test [10].
Turning to `CCN1C(=O)[C@H]2[C@H]3[C@H](O)[C@H](O)CC(=NNC(=O)OCc4ccccc4)[C@@H]3CC[C@H]2C1=O`, the z-score was -0.0627 in test [1]; 0.0682 in test [2]; -0.131 in test [3]; -0.0309 in test [4]; 0.718 in [5]; -0.653 in test [6]. The z-score in test [7] was -1.19 (inactive); in test [8] it was -0.118; in test [9], -0.458; in test [10] it was -0.32 (inactive).
As for `CC(C)CN1CCc2nc(-c3ccccc3)c3c(c2C1)CO[C@@H](C)C3`, the z-score in test [1] was 1.2; in [2] it was -0.274; in [3], 0.0114; in [4], 0.639; in test [5] it was -0.409; in test [6], 0.462. The z-score is 0.0658 (inactive) in test [7], -0.0878 in [8], 0.708 in test [9] and -0.139 (inactive) in test [10].
As for `C#CCCCON=C1C[C@@H](O)[C@@H](O)[C@@H]2[C@@H]3C(=O)N(C[C@@H]4CCCO4)C(=O)[C@@H]3CC[C@@H]12`, the z-score is 0.137 in test [1]; 1.22 in [2]; -0.396 in test [3]; 0.476 in test [4]; -0.0761 in test [5]; -0.444 in test [6]. Moreover, the z-score is 0.27 (inactive) in [7], -0.193 in test [8], -0.485 in test [9] and 0.0354 (inactive) in test [10].
